From PubChem BioAssay AID818 (SRMLSC, 2007)
The whole screen tested about 140,000 compounds, of which about 2,100 (1.5%) were called active. The entries come from a sample that favours actives as a whole. A number with no mark means an inactive call.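 Rule for the calls: active = viability at or under a set limit, the compound median less 4 SD (cut at about 6% in these data); inactive = the rest.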

assay: primary screen for growth suppressors in beta-catenin knockout HCT116 cells (colon tumor, human) (AID 818); conditions: CellTiter-Glo, 60 h, at 10 µM, hits give low values;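 note: 0% = Hyamine 1622 control at 20 µM and 100% = untreated cell control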

Row | Structure (SMILES) | viability
1 | Cc1ccc2c(c1)=C/C(=C\c1c(O)[nH]c(=O)[nH]c1=O)C(=O)N=2 | 82.4%
2 | Cc1nn(Cc2ccccc2Cl)c(Cl)c1C(=O)OC(C(=O)NC(N)=O)C(C)C (stereo not given) | 83%
3 | CN(C)c1ccc(/C=C2\CC3C4CC=C5CC(O)CCC5(C)C4CCC3(C)C2=O)cc1 (stereo not given) | 2.09% (active)
4 | C[N+]1(C)CCOC(O)(c2ccc(-c3ccc(C4(O)C[N+](C)(C)CCO4)cc3)cc2)C1 (stereo not given) | 79.5%
5 | Cc1cccc(OP(=O)(Oc2cccc(C)c2)OC(c2ccccc2)C(F)(F)F)c1 (stereo not given) | 66.6%
